# Compound activity: PubChem, National Center for Advancing Translational Sciences (NCATS)
# Rows were chosen to be rich in hits. Some 0.56% of all compounds tested hit in one or more screens of this group.
# GALK inhibitor: inhibitors of human galactokinase | P51570 | Purified GALK, Kinase-Glo residual ATP luminescence | Potency, µM (top dose mostly 57.5 µM), for inactives: top-dose activity change, negative = inhibition, hits mostly inhibitors | actives 0.007% (n = 270,000) | AID 1868; also: potency is read from the fitted curve at half-maximal effect; % is scaled to controls: 0 for no effect and ±100 for the full control effect
#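 Compounds were pin-transferred into ATP buffer (35 uM final), then GALK plus galactose (5 nM, 100 uM final) was added. After 1 h at room temperature, Kinase-Glo Plus was added and luminescence read after 10 min.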
# Luc counter: counter-screen: inhibitors of Kinase-Glo firefly luciferase; Q27757; Kinase-Glo luciferase, ATP luminescence, 8 min; Potency, µM (doses to about 38.3 µM), for inactives: top-dose activity change, negative = inhibition, most hits filed as inhibitors; actives 0.28% (n = 200,000); AID 1379; also: potency is read from the fitted curve at half-maximal effect; % is scaled to controls: 0 for no effect and ±100 for the full control effect; nearly all actives have a fitted effect of over 60% in size
#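 Luminescence was the read-out, taken after 8-minute incubation at ambient temperature. Luciferase turned over luciferin with 10 uM ATP in imidazole pH 7.2 buffer containing KCl, MgCl2, Tween 20 and BSA.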
# PKM2 act: PKM2 (human) enzyme activation. P14618. purified PKM2, Kinase-Glo ATP luminescence, activation; response scale: 0% is enzyme alone, no compound. Potency, µM (doses to about 57.5 µM), without a hit: top-dose activation, actives largely listed as activators. actives 0.34% (n = 260,000); also: potency is read from the fitted curve at half-maximal effect; % is scaled to controls: 0 for no effect and ±100 for the full control effect; nearly all actives have a fitted effect of over 55% in size
#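 Purified hPK-M2 (>95%) run at intermediate activity with 0.1 mM ADP and 0.5 mM PEP in 50 mM imidazole pH 7.2, KCl, MgCl2; 1 h room temperature. ATP formed read by Kinase-Glo luminescence; normalized to uninhibited and no-enzyme controls.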
# CBFb-RUNX1 inh: inhibitors of human CBF-beta and RUNX1 interaction | Q01196+Q13951 | AlphaScreen CBFb-His/RUNX1-biotin binding, biochemical | Potency, µM (top dose mostly 59.8 µM), for inactives: at the highest dose activity, negative = inhibition, usual class: inhibitors | 230,000 tested, under 10 active; also: % of control where 0% means no effect
#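 Read-out: AlphaScreen. Format: His-CBF-beta with biotinylated RUNX1 (30 nM each) preincubated 20 min, compound 15 min, Ni-chelate plus streptavidin beads 90 min; room temperature throughout.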
# Tb PFK inh: inhibitors of T. brucei phosphofructokinase; O15648; T. brucei PFK, ADP-Glo luminescence; Potency, µM (top dose mostly 57.5 µM), inactives show at the top dose activity, negative = inhibition, most hits filed as inhibitors; actives 0.17% (n = 330,000); AID 485367;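 also: potency is read from the fitted curve at half-maximal effect; 0% = uninhibited 1x PFK enzyme wells and -100% = no-enzyme wells; nearly all actives have a fitted effect of over 60% in size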
# Target sequence (O15648 whole entry, looked up): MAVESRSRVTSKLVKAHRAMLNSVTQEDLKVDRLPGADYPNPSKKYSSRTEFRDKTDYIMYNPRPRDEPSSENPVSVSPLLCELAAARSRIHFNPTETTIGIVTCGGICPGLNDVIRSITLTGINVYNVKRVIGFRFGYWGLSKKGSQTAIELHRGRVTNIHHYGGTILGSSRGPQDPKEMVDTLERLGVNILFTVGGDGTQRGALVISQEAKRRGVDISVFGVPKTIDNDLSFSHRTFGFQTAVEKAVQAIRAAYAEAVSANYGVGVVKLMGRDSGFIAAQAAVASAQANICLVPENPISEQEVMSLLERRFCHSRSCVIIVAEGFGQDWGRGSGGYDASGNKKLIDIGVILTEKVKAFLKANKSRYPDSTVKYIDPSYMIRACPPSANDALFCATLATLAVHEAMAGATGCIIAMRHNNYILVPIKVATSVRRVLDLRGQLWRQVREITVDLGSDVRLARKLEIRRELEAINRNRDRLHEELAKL
#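 ADP-Glo luminescence quantified ADP after 45 min at room temperature, with 1.25 nM T. brucei PFK, 0.1 mM ATP and 0.5 mM fructose-6-phosphate in pH 8.0 TEA buffer. qHTS titrations up to 57 µM; curves classified by quality.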
# * hit, by the source's call; ? = inconclusive; . = no result shown; [ ] = dose if it differs, or a comment. Calls follow the shape of the dose curve; as a rule, active = well fitted curve in the direction sought with a large enough effect; inconclusive = small, poorly fitted or top-dose-only effect, or another doubt; inactive = no such curve, though single readings can be large; an effect the other way counts as inactive or inconclusive.
SMILES,GALK inhibitor,Luc counter,PKM2 act,CBFb-RUNX1 inh,Tb PFK inh
O[C@@H]1CO[C@H]2C1OC[C@@H]2O (stereo not given in full),.,.,.,3.1%,.
O=C(O)c1cc(/C=C/c2ccc(N3CCOCC3)c([N+](=O)[O-])c2)nc2ccccc12,-2.0%,.,-27.3%,14.0%,4.4%
O=C(NCc1cccnc1)c1cc(-c2ccco2)on1,-1.5%,4.8%,22.4µM*,3.2%,?
COc1ccccc1NC(=O)Nc1ccnn1C1CCCCC1,4.3%,-2.9%,7.3%,-0.1%,0.2%
COc1ccc(C2=Nn3c(nnc3-c3cc(OC)ccc3OC)SC2)c(OC)c1,.,.,.,-11.1%,.
COc1ccc([C@@H]2CC(=O)c3c(O)cc(O[C@@H]4O[C@H](CO)[C@@H](O)[C@H](O)[C@H]4O[C@@H]4O[C@@H](C)[C@H](O)[C@@H](O)[C@H]4O)cc3O2)cc1,.,.,.,19.6%,.
CCOC(=O)c1c(CSC(=N)N)n(C)c2cc(Br)c(OC(C)=O)cc12,0.0%,.,15.8µM*,6.6%,1.5%
Cc1cccc(-c2cc3c(N=O)c4ccccc4c-3n[nH]2)c1,8.1%,10µM*,-23.8%,7.5%,-3.7%
CC(C)OC(=O)CN1C(=O)S/C(=C/c2ccc(N3CCCCC3)o2)C1=O,-3.1%,-5.7%,17.8%,-7.0%,-5.5%
CCCCCCCC1=Cc2ccccc2C(C(C(C)=O)C(=O)OC)N1C(=O)OC (stereo not given),.,-8.8%[7.66 µM],-0.4%[11.5 µM],3.2%[13.1 µM],.
COc1cc([C@@H]2CC(=O)c3c(O)cc(O)cc3O2)ccc1O,.,.,.,17.5%,.
Cn1c(-c2ccc(Br)o2)nc2ccccc21,18.7%,10µM*,-53.2%,0.3%,-18.6%
COc1ccc(C(=O)NCCN2C(=O)S/C(=C\c3cccnc3)C2=O)c(OC)c1OC,0.7%,-4.5%,?,-10.1%,0.0%
CCC(/C=C1\Sc2ccc(OC)cc2N1CC)=C\c1sc2ccc(OC)cc2[n+]1CCCS(=O)(=O)[O-],14.3%,10µM*,-3.7%,-16.8%,-26.5%
COc1ccc(CC(=O)Nc2ccc(S(=O)(=O)N3CCCC3)cc2)cc1OC,.,.,.,.,0.9%
O=C(NCCN1CCCC1)c1ccc(Cc2nc3ccccc3[nH]2)cc1,.,-2.5%,.,.,.
CCCn1c(NCc2cccc(OC)c2O)nc2ccccc21,-2.2%,1.2%,25.1µM*,-5.1%,-4.3%
CCOC(=O)CCN1CCN(C(=O)c2ccc(-n3c(=O)c(=O)[nH]c4ccccc43)cc2)CC1,.,1.9%,.,.,.
CCOC(=O)c1c(CSC(=N)N)n(-c2ccc(C)cc2)c2cc(Br)c(OC(C)=O)cc12,2.7%,-0.8%,-8.8%,-12.1%,5.4%
C=CCc1cccc(CNc2nc3ccccc3n2C)c1O,-0.3%,.,31.6µM*,.,0.2%
FC(F)(F)c1ccccc1Cl,.,.,.,8.0%[21.7 µM],.
COc1ccc(-c2cn3ccccc3n2)cc1OC,9.4%,11.2µM*,-78.8%,9.8%,-8.6%
CCCn1c(COc2ccccc2OC)nc2ccccc21,-8.1%,.,15.8µM*,.,2.8%
COc1ccc(/C=N/Nc2nc(-c3ccc(C)cc3)c(NC(C)=O)s2)cc1OC,2.7%,.,10µM*,-5.6%,-10.2%
O=C(Nc1ccccc1)Nc1ccc(C(=O)N2CCCC2)cc1,19.7%,6.31µM*,-52.4%,2.1%,-21.9%
SMILES,GALK inhibitor,Luc counter,PKM2 act,CBFb-RUNX1 inh,Tb PFK inh
O=C(Nc1ccc(C(=O)N2CCCC2)cc1)c1ccc2c(c1)OCO2,1.9%,12.6µM*,-45.6%,3.3%,2.1%
CC[C@H](C)[C@H](NC(=O)[C@H](Cc1ccc(O)cc1)NC(=O)[C@H](CCCNC(=N)N)NC(=O)[C@H](CCCNC(=N)N)NC(=O)[C@H](CC(C)C)NC(=O)[C@H](CCC(N)=O)NC(=O)[C@@H](NC(=O)[C@H](CCC(=O)O)NC(=O)[C@H](Cc1ccc(O)cc1)NC(=O)[C@H](CCC(N)=O)NC(=O)[C@H](C)NC(=O)[C@H](CCCNC(=N)N)NC(=O)[C@H](CCC(N)=O)NC(=O)[C@H](CCC(=O)O)NC(=O)[C@H](Cc1cnc[nH]1)NC(=O)[C@@H](NC(=O)[C@H](C)NC(=O)[C@H](Cc1ccc(O)cc1)NC(=O)[C@H](CC(=O)O)NC(=O)CNC(=O)[C@@H]1CCCN1C(=O)[C@H](Cc1ccc(O)cc1)NC(=O)[C@H](CCSC)NC(=O)[C@@H]1CCCN1C(=O)[C@H](CCC(=O)O)NC(=O)[C@H](CC(C)C)NC(=O)[C@@H]1CCCN1C(=O)[C@H](C)N)[C@@H](C)O)[C@@H](C)O)C(=O)N[C@@H](CC(N)=O)C(=O)N[C@H](C(=O)N[C@@H](CC(C)C)C(=O)N[C@H](C(=O)N[C@@H](CCCNC(=N)N)C(=O)N1CCC[C@H]1C(=O)N[C@@H](CCCNC(=N)N)C(=O)N[C@@H](Cc1ccc(O)cc1)C(N)=O)[C@@H](C)O)[C@@H](C)O,.,.,.,1.9%,.
O=C1C(Cl)=C(N2CCOCC2)C(=O)N1c1cccc(Cl)c1,4.9%,-4.3%,14.1µM*,-1.1%,1.0%
Cc1nonc1C(=O)N/N=C/c1ccc(O)c(O)c1,3.9%,6.31µM*,-3.9%,-5.7%,-12.2%
N#CCSc1nc2[nH]ncc2c(=O)n1-c1ccccc1Br,3.3%,10µM*,-31.8%,2.0%,-7.3%
CS(=O)(=O)N1CCN(c2ccc([N+](=O)[O-])c(NCc3cccnc3)c2)CC1,3.4%,2.9%,10µM*,-4.9%,-1.5%
COC(=O)C1=C(C(=O)OC)[C@@H]2N(C)c3ccc(OC)cc3[C@@]23C[C@@H](C(=O)OC)N(S(=O)(=O)c2c(C)noc2C)C3=N1,.,-1.8%[7.66 µM],-3.1%[11.5 µM],-2.4%[13.1 µM],.
